The values that follow are results of earlier work, collected in PubChem BioAssay AID977611.

A word on the Kd: it is a measure of binding affinity in units of concentration.

Out of some 3,900 compounds screened, about 3,900 (100%) were called active. No cut-off is given here; in the data, nearly all actives have Kd up to about 4200 µM. The set was probably picked from earlier hits. The list shows a part of the results. Where a SMILES comes first, the peptide text is derived from it. Non-standard residues stand in square brackets, D forms with d. Square brackets hold non-standard residues; d marks the D form. Residues, ends and D or L forms follow the SMILES beside them. Peptide text beside a SMILES is read from it. [ ]: non-standard residue; d: D form. Orn(CH(NH2)2) = NC(N)NCCC[C@H](N)C(=O)O

The data set in a line: PubChem AID 977611. The conditions noted are these: PDB protein-ligand complexes, literature Kd.

`CC[C@H](C)[C@H](NC(=O)[C@@H]1CCCN1C(=O)[C@H](CCC(=O)O)NC(=O)[C@H](Cc1ccc(O)cc1)NC(=O)[C@H](CC(=O)O)NC(=O)[C@@H]1CCCN1C(=O)[C@H](CC(N)=O)NC(=O)[C@@H]1CCCN1C(=O)[C@@H](NC(=O)[C@@H]1CCCN1C(=O)[C@@H]1CCCN1)C(C)C)C(=O)N[C@H](C=O)CCCNC(N)N` (H-PPVPNPDYEPI[Orn(CH(NH2)2)]-aldehyde): where the note is “protein: Epidermal growth factor receptor kinase substrate 8-like protein 1 SH3 domain, PDB entry 2rol”, the Kd is 24000 nM (active). As for H-ARYGVSNTSINRK-OH, the Kd is 300 nM (active) (protein: Protein HTP-1 P84L, PDB entry 4tzq) and 200 nM (active) (protein: Protein HTP-2, PDB entry 4tzm). Consider H-ATGSARSEGY-OH, for which, under “protein: WD repeat-containing protein 5, WDR5, PDB entry 4ewr”, the Kd is 541 nM (active). Turning to `O=C(CCS)N1CCC(O)(c2ccc(Cl)c(C(F)(F)F)c2)CC1`, the Kd (protein: CREB-binding protein, PDB entry 4i9o) is 1900 nM (active).

As for `CC(C)C[C@H](NC(=O)CNC(=O)[C@H](CCCNC(N)N)NC(=O)[C@@H](N)CO)C(=O)N[C@@H](CCC(=O)O)C(=O)N[C@H](C(=O)N[C@@H](CO)C(=O)N[C@@H](Cc1cnc[nH]1)C(=O)N[C@@H](CCCNC(N)N)C(=O)N[C@@H](CC(C)C)C(=O)N[C@@H](C)C(=O)N1CCC[C@H]1C(=O)N[C@@H](Cc1c[nH]c2ccccc12)C(=O)O)C(C)C` (H-S[Orn(CH(NH2)2)]GLEVSH[Orn(CH(NH2)2)]LAPW-OH), the Kd (protein: Telomeric repeat-binding factor 2, PDB entry 4m7c) is 750 nM (active). Consider `CSCC[C@H](N)C(=O)N1CCC[C@H]1C(=O)N1CCC[C@H]1C(=O)N[C@H](C(=O)N[C@@H](CC(C)C)C(=O)N1CCC[C@H]1C(=O)N[C@@H](Cc1cnc[nH]1)C(=O)N[C@@H](CCCNC(N)N)C(=O)N[C@@H](CC(=O)O)C(=O)N[C@@H](Cc1c[nH]c2ccccc12)C(=O)O)[C@@H](C)O` (H-MPPTLPH[Orn(CH(NH2)2)]DW-OH), for which the Kd (protein: Peroxisomal membrane protein PAS20 (SH3 domain), PDB entry 1n5z) is 44000 nM (active).

For the compound `CC(C)C[C@H](NC(=O)[C@H](Cc1cnc[nH]1)NC(=O)[C@H](CCC(=O)O)NC(=O)[C@H](Cc1c[nH]c2ccccc12)NC(=O)[C@@H](NC(=O)[C@H](Cc1ccc(O)cc1)NC(=O)[C@@H](NC(=O)[C@H](C)NC(=O)[C@@H](N)CC(=O)O)[C@@H](C)O)[C@@H](C)O)C(=O)N[C@@H](C)C(=O)N[C@@H](Cc1c[nH]c2ccccc12)C(=O)N1CCC[C@H]1C(=O)O`, the equilibrium dissociation constant (Kd) (protein: The human ?-aminobutyric acid type A (GABAA), PDB entry 3d32) was 354 nM (active). On to H-SWVYSPLHYSA-OH, for which, under “protein: Talin FERM F3 domain, PDB entry 1y19”, the Kd is 170 nM (active). `CC(=O)N[C@H](C(=O)N[C@@H](CCC(N)=O)C(=O)NCC(=O)N[C@@H](CO)C(=O)NCC(=O)N[C@@H](C)C(=O)N[C@@H](Cc1ccccc1)C(=O)NCC(=O)N[C@@H](CCCNC(N)N)C(N)=O)C(C)C` (Ac-VQGSGAFG[Orn(CH(NH2)2)]-NH2): the Kd (protein: Fab fragment of the mAb 106.3, PDB entry 3e8u) was 0.38 nM (active). Regarding H-AAAFSFKKSFKLSGFSFK-OH, the Kd (protein: Ca2+-Calmodulin, PDB entry 1iwq) was 8.8 nM (active). On to `CC(C)C[C@H](NC(=O)[C@H](CCCNC(N)N)NC(=O)[C@H](CCCNC(N)N)NC(=O)[C@H](CCCCN)NC(=O)[C@H](C)NC(=O)[C@H](CO)NC(=O)CN)C(=O)N[C@@H](Cc1ccccc1)C(=O)NCC(=O)N[C@@H](CCC(=O)O)C(=O)O` (H-GSAK[Orn(CH(NH2)2)][Orn(CH(NH2)2)]LFGE-OH), for which, where the note is “protein: phospho-CDK2/cyclin A, PDB entry 1h28”, the Kd was 300 nM (active). With `CC(=O)N[C@@H](CCCCN)C(=O)N[C@@H](CCCCN)C(=O)N[C@@H](CCCNC(N)N)C(=O)N[C@@H](Cc1ccc(O)cc1)C(=O)N[C@@H](CO)C(=O)N[C@@H](CCCNC(N)N)C(=O)N[C@@H](CCC(=O)O)C(=O)N[C@@H](Cc1ccccc1)C(=O)N[C@@H](CC(C)C)C(=O)N[C@@H](CC(C)C)C(=O)NCC(=O)N[C@@H](Cc1ccccc1)C(N)=O` (Ac-KK[Orn(CH(NH2)2)]YS[Orn(CH(NH2)2)]EFLLGF-NH2), the Kd (protein: EUKARYOTIC TRANSLATION INITIATION FACTOR 4E, PDB entry 4aza) is 103 nM (active). Take `Cc1n[nH]c(C)c1CCCOc1cc(C(=O)O)ccc1F`: the Kd (protein: Transthyretin (V122I mutation), PDB entry 4hiq) was 6.2 nM (active). With `OCCOCCOCCOCCOCCOCCOCCOCCOCCOCCOCCOCCOCCOCCOCCOCCOCCOCCOCCOCCOCCOCCOCCOCCOCCO`, the Kd is 210000 nM (active) (protein: Prostaglandin-H2 D-isomerase L-PGDS C65A mutant, PDB entry 4oru); 297000 nM (active) (protein: Prostaglandin-H2 D-isomerase L-PGDS C65A-K59A double mutant, PDB entry 4orx); 297000 nM (active) (protein: Prostaglandin-H2 D-isomerase L-PGDS C65A-K59A double mutant, PDB entry 4ory).

`OC[C@@H]1O[C@@H](O[C@@H]2[C@@H](O)[C@H](O[C@@H]3CO[C@@H](O)[C@H](O)[C@H]3O)OC[C@H]2O)[C@H](O)[C@H]1O`: for the setting “protein: SUGAR TRANSPORTER SOLUTE-BINDING PROTEIN, PDB entry 4c1u”, the Kd was 81 nM (active). For the compound `OC[C@@H]1O[C@@H](O[C@H]2[C@H](O[C@@H]3CO[C@@H](O[C@@H]4CO[C@@H](O)[C@H](O)[C@H]4O)[C@H](O)[C@H]3O)OC[C@@H](O)[C@@H]2O)[C@H](O)[C@H]1O`, where the note is “protein: SUGAR TRANSPORTER SOLUTE-BINDING PROTEIN, PDB entry 4c1t”, the Kd is 70.8 nM (active). `Nc1[nH]c(=S)nc2nc[nH]c12`: the Kd (protein: 6-hydroxymethyl-7,8-dihydropterin pyrophosphokinase, PDB entry 4m5n) was 7500 nM (active). For `CC(C)C[C@H](NC(=O)[C@H](CC(N)=O)NC(=O)[C@H](CC(C)C)NC(=O)[C@@H](NC(=O)[C@@H](NC(=O)[C@@H]1CCCN1C(=O)[C@H](CCCNC(N)N)NC(=O)[C@H](CCCCN)NC(=O)[C@@H]1CCCN1)[C@@H](C)O)[C@@H](C)O)C(=O)N[C@@H](Cc1ccccc1)C(=O)O` (HELM PEPTIDE1{P.K.[NC(N)NCCC[C@H](N[*:1])C(=O)[*:2]].P.T.T.L.N.L.F}$$$$V2.0), the Kd (protein: Mitogen-activated protein kinase 8 isoform 4, PDB entry 1ukh) is 420 nM (active).
